# The source made the active and inactive calls. Rule for the calls: active = hit-call score of the fitted dose curve at least 0.9, where 1 is the maximum; inactive = score below 0.9.
# What was measured:
# Conditions in all cases: mRNA level, 48 h; actives raise or lower the signal
# [1] = read-out: Cytochrome P450 3A4 (Homo sapiens) (UniProt P08684); assay: LTEA_HepaRG_CYP3A4: Life Technologies and Expression Analysis (LTEA) Assay for CYP3A4 using HepaRG (AID 2283487)
# Outline: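 In a human hepatic line (HepaRG), duplicate wells were treated 48 h with up to 100 uM chemical in half-log dilutions. Endpoint: CYP3A4 mRNA induction or loss relative to 0.5% DMSO vehicle, by qRT-PCR.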
# [2] = read-out: DNA damage-inducible transcript 3 (DDIT3), DDIT3 (gene 1649); assay: LTEA_HepaRG_DDIT3: Life Technologies and Expression Analysis (LTEA) Assay for DNA damage-inducible transcript 3 (DDIT3) using HepaRG (AID 2283488)
# Outline: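 qRT-PCR readout (Fluidigm TaqMan), housekeeping-normalized to ACTB, GAPDH, POLR2A. HepaRG cells, 48 h exposure, 8-point half-log series from 100 uM in 0.5% DMSO, duplicates. Gain or loss of signal fitted against DMSO baseline.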
# [3] = read-out: Pro-epidermal growth factor (Homo sapiens) (UniProt P01133); assay: LTEA_HepaRG_EGF: Life Technologies and Expression Analysis (LTEA) Assay for Epidermal growth factor (EGF) using HepaRG (AID 2283489)
# Outline: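 EGF expression changes in human HepaRG cells are scored by bidirectional fitting relative to 0.5% DMSO controls. Chemicals are tested at eight half-log concentrations up to 100 uM for 48 h in serum-free induction medium.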
# [4] = read-out: Early growth response protein 1 (EGR1) transcription factor, EGR1 (gene 1958); assay: LTEA_HepaRG_EGR1: Life Technologies and Expression Analysis (LTEA) Assay for Early growth response protein 1 (EGR1) transcription factor using HepaRG (AID 2283490)
# Outline: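 EGR1 expression change in human HepaRG after 48 h chemical exposure, assessed by housekeeping-normalized qRT-PCR; concentration-response up to 100 uM, fitted in both directions against DMSO controls.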
# [5] = read-out: Ezrin (EZR), EZR (gene 7430); assay: LTEA_HepaRG_EZR: Life Technologies and Expression Analysis (LTEA) Assay for Ezrin (EZR) using HepaRG (AID 2283491)
# Outline: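 Gain or loss of EZR mRNA is scored relative to 0.5% DMSO in human HepaRG cultures treated 48 h with test chemicals in duplicate, eight half-log concentrations from 100 uM.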
# [6] = read-out: Cytochrome P450 3A7 (Homo sapiens) (UniProt P24462); assay: LTEA_HepaRG_CYP3A7: Life Technologies and Expression Analysis (LTEA) Assay for CYP3A7 using HepaRG (AID 2283492)
# Outline: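 Cells were thawed, plated, cultured 48 h, then treated for a further 48 h with chemicals (eight-point half-log series from 100 uM, 0.5% DMSO). RNA was isolated and CYP3A7 expression quantified by qRT-PCR normalised to ACTB, GAPDH and POLR2A.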
# [7] = read-out: CYP3A5 (gene 1577); assay: LTEA_HepaRG_CYP3A5: Life Technologies and Expression Analysis (LTEA) Assay for CYP3A5 using HepaRG (AID 2283493)
# Outline: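 qRT-PCR read-out: CYP3A5 transcript in HepaRG lysates, housekeeping-normalized (ACTB/GAPDH/POLR2A), fitted bidirectionally against 0.5% DMSO baseline. Exposure 48 h, eight half-log concentrations up to 100 uM, duplicates.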
# [8] = read-out: Fatty Acid-Binding Protein 1 (FABP1), FABP1 (gene 2168); assay: LTEA_HepaRG_FABP1: Life Technologies and Expression Analysis (LTEA) Assay for Fatty Acid-Binding Protein 1 (FABP1) using HepaRG (AID 2283494)
# Outline: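 Values reflect bidirectional concentration-response fitting of FABP1 mRNA change against 0.5% DMSO controls. Human HepaRG cultures received eight half-log doses (top 100 uM) for 48 h; expression quantified by TaqMan qRT-PCR with housekeeping-gene normalization.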
# [9] = read-out: Cytochrome P450 4A22 (Homo sapiens) (UniProt Q5TCH4); assay: LTEA_HepaRG_CYP4A22: Life Technologies and Expression Analysis (LTEA) Assay for Cytochrome P450 4A22 (CYP4A22) using HepaRG (AID 2283495)
# Outline: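 Cryopreserved HepaRG cells, plated and cultured 48 h, then switched to serum-free induction medium and treated 48 h (duplicates, up to 100 uM, half-log steps, 0.5% DMSO). Expression change of CYP4A22 was fitted bidirectionally against vehicle.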
# [10] = read-out: Cytochrome P450 7A1 (Homo sapiens) (UniProt P22680); assay: LTEA_HepaRG_CYP7A1: Life Technologies and Expression Analysis (LTEA) Assay for Cytochrome P450 7A1 (CYP7A1) using HepaRG (AID 2283496)
# Outline: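 Using 0.5% DMSO as vehicle and baseline, chemicals were tested in duplicate over an 8-point range from 100 uM on HepaRG cells for 48 h; qRT-PCR signals were normalised to ACTB, GAPDH and POLR2A.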
# [11] = read-out: Glutathione S-Transferase (GSTA2), GSTA2 (gene 2939); assay: LTEA_HepaRG_GSTA2: Life Technologies and Expression Analysis (LTEA) Assay for Glutathione S-Transferase (GSTA2) using HepaRG (AID 2283497)
# Outline: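 Oxidative-stress marker GSTA2 is quantified by TaqMan qRT-PCR in HepaRG cultures treated 48 h across an eight-point range to 100 uM. Expression is normalized to endogenous controls and compared with 0.5% DMSO vehicle.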
# [12] = read-out: Glutamate-cysteine ligase catalytic (GCLC), GCLC (gene 2729); assay: LTEA_HepaRG_GCLC: Life Technologies and Expression Analysis (LTEA) Assay for Glutamate-cysteine ligase catalytic (GCLC) using HepaRG (AID 2283498)
# Outline: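 Oxidative-stress marker GCLC is measured as mRNA change in human HepaRG liver cells after 48 h chemical treatment in 0.5% DMSO, eight concentrations from 100 uM. Activity is fitted bidirectionally against vehicle.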
# [13] = read-out: growth arrest and DNA damage 45 (GADD45G), GADD45G (gene 10912); assay: LTEA_HepaRG_GADD45G: Life Technologies and Expression Analysis (LTEA) Assay for growth arrest and DNA damage 45 (GADD45G) using HepaRG (AID 2283499)
# Outline: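 Human hepatic HepaRG line treated 48 h with chemicals (eight concentrations, half-log steps from 100 uM); transcript induction or repression of GADD45G scored by qRT-PCR versus DMSO vehicle.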
# [14] = read-out: Glutamate-cysteine ligase regulatory (GCLM), GCLM (gene 2730); assay: LTEA_HepaRG_GCLM: Life Technologies and Expression Analysis (LTEA) Assay for Glutamate-cysteine ligase regulatory (GCLM) using HepaRG (AID 2283500)
# Outline: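 HepaRG, 48 h dosing, 100 uM top, half-log x8, 0.5% DMSO vehicle. Readout: GCLM mRNA by TaqMan qRT-PCR, housekeeping-normalized (ACTB/GAPDH/POLR2A). Curves fit bidirectionally vs DMSO baseline.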
# [15] = read-out: Glutathione S-transferase M3 (GSTM3), GSTM3 (gene 2947); assay: LTEA_HepaRG_GSTM3: Life Technologies and Expression Analysis (LTEA) Assay for Glutathione S-transferase M3 (GSTM3) using HepaRG (AID 2283501)
# Outline: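 Changes in GSTM3 expression, an oxidative-stress marker, were scored by bidirectional curve fitting against 0.5% DMSO vehicle. Human HepaRG cultures received chemicals for 48 h in duplicate, highest concentration 100 uM with half-log dilutions.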
# [16] = read-out: Heat shock 70 kDa protein 1 (HSPA1A), gene 3303; assay: LTEA_HepaRG_HSPA1A: Life Technologies and Expression Analysis (LTEA) Assay for Heat shock 70 kDa protein 1 (HSPA1A) using HepaRG (AID 2283502)
# Outline: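 HepaRG, 48 h exposure, 8-pt half-log CRC from 100 uM in 0.5% DMSO, duplicates. Readout: TaqMan qRT-PCR of HSPA1A mRNA, housekeeping-normalized (ACTB/GAPDH/POLR2A). Bidirectional fit vs 0.5% DMSO baseline.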
# [17] = read-out: Hypoxia-inducible factor 1-alpha (Homo sapiens) (UniProt Q16665); assay: LTEA_HepaRG_HIF1A: Life Technologies and Expression Analysis (LTEA) Assay for Hypoxia-inducible factor 1 (HIF1A) Trancription factor using HepaRG (AID 2283503)
# Outline: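 Gain- or loss-of-signal HIF1A mRNA changes are fitted against a DMSO baseline. HepaRG cultures receive eight concentrations, highest 100 uM, for 48 h in serum-free induction medium with 0.5% DMSO.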
# [18] = read-out: 3-Hydroxy-3-Methylglutaryl-CoA Synthase 2 (HMGCS2), HMGCS2 (gene 3158); assay: LTEA_HepaRG_HMGCS2: Life Technologies and Expression Analysis (LTEA) Assay for 3-Hydroxy-3-Methylglutaryl-CoA Synthase 2 (HMGCS2) using HepaRG (AID 2283504)
# Outline: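 Expression of HMGCS2 in human HepaRG liver cells is measured by qRT-PCR 48 h after dosing (highest 100 uM, half-log series, 0.5% DMSO). Values come from bidirectional concentration-response fitting with DMSO as baseline.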
# [19] = read-out: HGF (gene 3082); assay: LTEA_HepaRG_HGF: Life Technologies and Expression Analysis (LTEA) Assay for Hepatocyte Growth Facto (HGF) using HepaRG (AID 2283505)
# Outline: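 Gain or loss of HGF mRNA in human HepaRG liver cells after 48 h chemical exposure; eight concentrations up to 100 uM with 0.5% DMSO vehicle, quantified by TaqMan qRT-PCR.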
# [20] = read-out: Insulin Like Growth Factor 1 (IGF1), IGF1 (gene 3479); assay: LTEA_HepaRG_IGF1: Life Technologies and Expression Analysis (LTEA) Assay for Insulin Like Growth Factor 1 (IGF1) using HepaRG (AID 2283506)
# Outline: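 qRT-PCR readout of IGF1 mRNA, normalized to three housekeeping genes, after 48 h chemical exposure of HepaRG cells. Concentrations: 8-point half-log series, top 100 uM, 0.5% DMSO vehicle. Gain or loss fitted against DMSO baseline.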
# Cytochrome P450 3A4 (Homo sapiens), sequence (P08684 whole entry, looked up): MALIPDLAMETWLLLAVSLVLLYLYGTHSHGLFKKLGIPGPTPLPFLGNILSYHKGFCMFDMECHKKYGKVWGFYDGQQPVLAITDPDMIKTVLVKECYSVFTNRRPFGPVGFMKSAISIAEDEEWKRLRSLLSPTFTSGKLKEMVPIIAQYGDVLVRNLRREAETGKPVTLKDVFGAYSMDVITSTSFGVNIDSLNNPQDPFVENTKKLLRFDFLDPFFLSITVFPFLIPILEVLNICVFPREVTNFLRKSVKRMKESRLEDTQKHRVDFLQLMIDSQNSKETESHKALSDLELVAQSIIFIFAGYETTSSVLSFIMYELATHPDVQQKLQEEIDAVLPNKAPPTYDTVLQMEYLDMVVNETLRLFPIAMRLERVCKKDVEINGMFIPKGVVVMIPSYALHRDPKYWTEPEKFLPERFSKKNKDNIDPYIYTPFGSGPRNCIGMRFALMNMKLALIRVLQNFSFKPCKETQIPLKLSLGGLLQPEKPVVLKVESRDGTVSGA
# Hypoxia-inducible factor 1-alpha (Homo sapiens), sequence (Q16665 whole entry, looked up): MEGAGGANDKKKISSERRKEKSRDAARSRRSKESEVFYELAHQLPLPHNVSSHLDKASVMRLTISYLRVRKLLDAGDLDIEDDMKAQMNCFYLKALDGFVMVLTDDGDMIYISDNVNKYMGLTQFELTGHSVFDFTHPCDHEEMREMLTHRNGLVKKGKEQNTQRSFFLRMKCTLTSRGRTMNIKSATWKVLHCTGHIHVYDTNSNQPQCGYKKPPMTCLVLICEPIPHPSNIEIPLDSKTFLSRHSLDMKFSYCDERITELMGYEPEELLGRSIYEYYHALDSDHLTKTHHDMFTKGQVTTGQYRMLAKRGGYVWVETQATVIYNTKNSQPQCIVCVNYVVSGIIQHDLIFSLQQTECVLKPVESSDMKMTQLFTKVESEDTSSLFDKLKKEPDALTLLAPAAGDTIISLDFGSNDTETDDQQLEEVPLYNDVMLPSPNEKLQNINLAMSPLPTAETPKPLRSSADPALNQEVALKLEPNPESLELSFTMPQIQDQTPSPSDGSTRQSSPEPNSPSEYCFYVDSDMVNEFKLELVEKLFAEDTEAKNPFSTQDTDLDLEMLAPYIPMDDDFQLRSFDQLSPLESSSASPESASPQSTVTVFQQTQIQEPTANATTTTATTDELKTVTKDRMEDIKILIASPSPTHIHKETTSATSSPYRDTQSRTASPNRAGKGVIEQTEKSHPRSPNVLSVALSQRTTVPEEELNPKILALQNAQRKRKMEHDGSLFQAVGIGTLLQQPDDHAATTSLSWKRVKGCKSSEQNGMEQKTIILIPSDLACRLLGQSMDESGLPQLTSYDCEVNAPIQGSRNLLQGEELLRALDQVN
# Cytochrome P450 3A7 (Homo sapiens), sequence (P24462 whole entry, looked up): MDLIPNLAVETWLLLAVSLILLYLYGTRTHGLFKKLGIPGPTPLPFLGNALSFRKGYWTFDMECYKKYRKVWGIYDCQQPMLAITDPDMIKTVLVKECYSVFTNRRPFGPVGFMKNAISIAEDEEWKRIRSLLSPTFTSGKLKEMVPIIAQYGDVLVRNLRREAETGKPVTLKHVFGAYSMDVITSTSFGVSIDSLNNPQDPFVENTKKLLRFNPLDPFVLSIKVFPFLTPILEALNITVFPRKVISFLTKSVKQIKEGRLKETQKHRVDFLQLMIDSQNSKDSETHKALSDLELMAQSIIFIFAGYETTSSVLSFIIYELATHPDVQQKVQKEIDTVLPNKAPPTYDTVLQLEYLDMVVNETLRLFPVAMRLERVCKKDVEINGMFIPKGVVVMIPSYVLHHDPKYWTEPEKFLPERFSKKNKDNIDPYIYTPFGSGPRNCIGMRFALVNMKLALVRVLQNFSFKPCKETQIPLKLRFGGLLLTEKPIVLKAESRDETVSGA
smiles,measurement,setting,value
CSc1nnc(C(C)(C)C)c(=O)n1N,outcome,[1],inactive
same,outcome,[2],inactive
same,outcome,[3],inactive
same,outcome,[4],inactive
same,outcome,[5],inactive
same,outcome,[6],inactive
same,outcome,[7],inactive
same,outcome,[8],inactive
same,outcome,[9],inactive
same,outcome,[10],inactive
same,outcome,[11],inactive
same,outcome,[12],inactive
same,outcome,[13],inactive
same,outcome,[14],inactive
same,outcome,[15],inactive
same,outcome,[16],inactive
same,outcome,[17],inactive
same,outcome,[18],inactive
same,outcome,[19],inactive
same,outcome,[20],inactive
Cc1nn(-c2cc(NS(C)(=O)=O)c(Cl)cc2Cl)c(=O)n1C(F)F,AC50,[1],3.03 µM (active)
same,outcome,[2],inactive
same,outcome,[3],inactive
same,outcome,[5],inactive
same,AC50,[6],7.34 µM (active)
same,outcome,[7],inactive
same,outcome,[8],inactive
same,outcome,[9],inactive
same,outcome,[10],inactive
same,outcome,[11],inactive
same,outcome,[12],inactive
same,outcome,[13],inactive
same,outcome,[14],inactive
same,outcome,[15],inactive
same,outcome,[16],inactive
same,outcome,[17],inactive
same,outcome,[18],inactive
same,outcome,[19],inactive
CCCCOC(=O)c1ccccc1C(=O)O,outcome,[1],inactive
same,outcome,[2],inactive
same,outcome,[3],inactive
same,outcome,[4],inactive
same,outcome,[5],inactive
same,outcome,[7],inactive
same,outcome,[8],inactive
same,outcome,[9],inactive
same,outcome,[10],inactive
same,outcome,[11],inactive
same,outcome,[12],inactive
same,outcome,[13],inactive
same,outcome,[14],inactive
same,outcome,[15],inactive
same,outcome,[16],inactive
same,outcome,[17],inactive
same,outcome,[18],inactive
same,outcome,[19],inactive
same,outcome,[20],inactive
